Results: PubChem BioAssay AID1159580 (chemical genetic matrix, 2015)
The campaign covered roughly 5,500 compounds. About 2,000 (36%) were called active. Not shown: some 18% with an inconclusive outcome. Rule as the data show it: active = normalized growth mostly below about 0.91 (no sharp cut-off); inconclusive = no clear call, values can overlap the other calls; inactive = mostly above about 0.92. This is one part of the list.

Experiment: chemical genetic growth profiling, strain panel (AID 1159580);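 also: tested at 20 µM; growth read once vehicle control cultures reached saturation at 30 °C; 1 = growth at the plate median or of vehicle wells; lower values mean less growth of the strain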
Details: S. cerevisiae deletion strains, growth OD
[1] = locus YAR019C, strain CDC15, hits give low values
[2] = locus YBL105C, strain PKC1, hits give low values
[3] = locus YBR135W, strain CKS1, hits give low values
[4] = locus YBR136W, strain MEC1, hits give low values
[5] = locus YBR160W, strain CDC28, hits give low values
[6] = locus YDL017W, strain CDC7, hits give low values
[7] = locus YDL028C, strain MPS1, hits give low values
[8] = locus YDL101C, strain DUN1, hits give low values
[9] = locus YDL108W, strain KIN28, hits give low values
[10] = locus YDL132W, strain cdc53, hits give low values
[11] = locus YDL214C, strain PRR2, hits give low values
[12] = locus YDR052C, strain DBF4, hits give low values
[13] = locus YDR054C, strain cdc34, hits give low values
[14] = locus YDR226W, strain ADK1, hits give low values
[15] = locus YDR477W, strain SNF1, hits give low values
[16] = locus YER123W, strain YCK3, hits give low values
[17] = locus YER133W, strain GLC7, hits give low values
[18] = locus YFL009W, strain cdc4, hits give low values
[19] = locus YFL029C, strain CAK1, hits give low values
[20] = locus YFR003C, strain YPI1, hits give low values
[21] = locus YFR019W, strain FAB1, hits give low values
[22] = locus YFR028C, strain CDC14, hits give low values
[23] = locus YGR040W, strain KSS1, hits give low values
[24] = locus YGR052W, strain FMP48, hits give low values
[25] = locus YGR092W, strain DBF2, hits give low values
[26] = locus YHR030C, strain SLT2, hits give low values
[27] = locus YHR079C, strain IRE1, hits give low values
[28] = locus YHR082C, strain KSP1, hits give low values
[29] = locus YHR205W, strain SCH9, hits give low values
[30] = locus YIL147C, strain SLN1, hits give low values
[31] = locus YJL095W, strain BCK1, hits give low values
[32] = locus YJL128C, strain PBS2, hits give low values
[33] = locus YJL157C, strain FAR1, hits give low values
[34] = locus YJR016C, strain ILV3, hits give low values
[35] = locus YJR066W, strain TOR1 (second series), hits give low values
[36] = locus YJR066W, strain TOR1, hits give low values
[37] = locus YKL048C, strain ELM1, hits give low values
[38] = locus YKL067W, strain YNK1, hits give low values
[39] = locus YKL101W, strain HSL1, hits give low values
[40] = locus YKL193C, strain SDS22, hits give low values
[41] = locus YKL203C, strain TOR2, hits give low values
[42] = locus YLR113W, strain HOG1, hits give low values
[43] = locus YLR133W, strain CKI1, hits give low values
[44] = locus YLR403W, strain SFP1, hits give low values
[45] = locus YML070W, strain DAK1, hits give low values
[46] = locus YMR001C, strain CDC5, hits give low values
[47] = locus YMR205C, strain PFK2 (second series), hits give low values
[48] = locus YMR277W, strain FCP1, hits give low values
[49] = locus YNL006W, strain LST8, hits give low values
[50] = locus YNL020C, strain ARK1, hits give low values
[51] = locus YNL161W, strain CBK1, hits give low values
[52] = locus YNL183C, strain NPR1, hits give low values
[53] = locus YNL207W, strain RIO2, hits give low values
[54] = locus YNL222W, strain SSU72, hits give low values
[55] = locus YNL307C, strain MCK1 (second series), hits give low values
[56] = locus YOL078W, strain AVO1, hits give low values
[57] = locus YOL136C, strain PFK27, hits give low values
[58] = locus YOR061W, strain CKA2, hits give low values
[59] = locus YOR119C, strain RIO1, hits give low values
[60] = locus YOR231W, strain MKK1, hits give low values
[61] = locus YOR329C, strain SCD5, hits give low values
[62] = locus YPL031C, strain PHO85, hits give low values
[63] = locus YPL153C, strain RAD53, hits give low values
[64] = locus YPL204W, strain HRR25, hits give low values
[65] = locus YPL209C, strain IPL1, hits give low values
[66] = locus YPL256C, strain CLN2, hits give low values
[67] = locus YPR025C, strain CCL1, hits give low values
[68] = locus YPR106W, strain ISR1, hits give low values
[69] = locus YPR111W, strain DBF20, hits give low values
[70] = strain NNK1, hits give low values
[71] = strain TSCII, hits give low values

Measured: normalized growth

O=C(Nc1ccc(N2CCOCC2)cc1)c1ccc(-n2cccn2)cc1
inactive: [1] 0.994 | [2] 0.982 | [3] 0.974 | [4] 0.979 | [5] 0.975 | [6] 0.983 | [7] 0.985 | [8] 0.981 | [9] 0.974 | [10] 0.973 | [11] 0.959 | [12] 0.985 | [13] 0.987 | [14] 0.982 | [15] 0.96 | [16] 0.915 | [17] 0.957 | [18] 0.988 | [19] 0.988 | [20] 0.988 | [21] 0.955 | [22] 0.977 | [23] 0.953 | [24] 1.01 | [25] 0.991 | [26] 1.13 | [27] 1.1 | [28] 1.07 | [29] 0.982 | [30] 0.972 | [31] 1 | [32] 0.95 | [33] 0.966 | [34] 0.986 | [35] 0.96 | [36] 1.1 | [37] 0.946 | [38] 0.954 | [39] 0.931 | [40] 0.981 | [41] 1.04 | [42] 0.9 | [43] 0.962 | [44] 0.984 | [45] 0.928 | [46] 0.983 | [47] 0.95 | [48] 0.985 | [49] 0.979 | [50] 0.96 | [51] 0.978 | [52] 1.03 | [53] 0.979 | [54] 0.977 | [55] 0.958 | [56] 0.972 | [57] 0.923 | [58] 0.952 | [59] 1.01 | [60] 0.949 | [61] 0.985 | [62] 0.962 | [63] 0.958 | [64] 0.924 | [65] 0.979 | [66] 1.02 | [67] 0.982 | [68] 0.976 | [69] 0.968 | [70] 0.977 | [71] 0.982

O=C(CCNNC(=O)c1ccncc1)NCc1ccccc1
inactive: locus YAL040C, strain CLN3, hits give low values 0.999 | locus YCL061C, strain MRC1 (second series), hits give low values 1 | locus YDR150W, strain NUM1, hits give low values 0.998 | locus YDR363W, strain ESC2, hits give low values 0.959 | locus YER002W, strain NOP16, hits give low values 0.994 | locus YGR229C, strain SMI1, hits give low values 0.986 | [26] 0.978 | [27] 0.975 | [31] 0.972 | [36] 0.961 | locus YJR075W, strain HOC1, hits give low values 0.994 | [42] 0.966 | locus YMR263W, strain SAP30, hits give low values 0.994 | locus YNL153C, strain GIM3, hits give low values 0.99 | locus YNL175C, strain NOP13, hits give low values 0.996 | [52] 0.931 | locus YNL197C, strain WHI3, hits give low values 0.993 | locus YNL224C, strain SQS1, hits give low values 0.998 | locus YOR083W, strain WHI5 (second series), hits give low values 1 | [60] 0.97 | locus YPL055C, strain LGE1, hits give low values 0.987 | locus YPL241C, strain CIN2, hits give low values 1 | [66] 0.974

O=C(NCc1ccncc1)c1ccc(-n2cccn2)cc1
inactive: [1] 0.989 | [2] 0.984 | [3] 0.982 | [4] 0.982 | [5] 0.984 | [6] 0.992 | [7] 0.983 | [8] 0.982 | [9] 0.982 | [10] 0.984 | [11] 0.972 | [12] 0.987 | [13] 0.988 | [14] 0.983 | [15] 0.972 | [16] 0.941 | [17] 0.969 | [18] 0.981 | [19] 0.988 | [20] 0.98 | [21] 0.962 | [22] 0.979 | [23] 0.96 | [24] 1 | [25] 0.985 | [26] 1.11 | [27] 1.1 | [28] 1.05 | [29] 0.985 | [30] 0.982 | [31] 0.981 | [32] 0.953 | [33] 0.973 | [34] 0.984 | [35] 0.971 | [36] 1.09 | [37] 0.959 | [38] 0.972 | [39] 0.962 | [40] 0.976 | [41] 1.03 | [43] 0.955 | [44] 0.99 | [45] 0.954 | [46] 0.984 | [47] 0.973 | [48] 0.978 | [49] 0.993 | [50] 0.974 | [51] 0.985 | [52] 1.02 | [53] 0.981 | [54] 0.982 | [55] 0.966 | [56] 0.981 | [57] 0.928 | [58] 0.965 | [59] 1.02 | [60] 0.95 | [61] 0.986 | [62] 0.964 | [63] 0.969 | [64] 0.935 | [65] 0.984 | [66] 1.02 | [67] 0.987 | [68] 0.982 | [69] 0.968 | [70] 0.984 | [71] 0.981
active: [42] 0.854
